Here are results for 17 compounds from PubChem BioAssay (NCI).

About 83,000 compounds went through this panel and 20% of them were active in at least one assay; those are over-represented in the sample as a whole.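 A percent growth of 40 corresponds to 60% growth inhibition; 0 means no net growth; -100 means all cells died. Active threshold: below 10.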 A number with no mark means an inactive call. The source made the active and inactive calls.

The experiment has as its system SK-MEL-5 melanoma. The experiment in a line: NCI-60 one-dose screen, 48 h (100 = growth as untreated, 0 = no growth, -100 = all killed). As to conditions: 10 µM.
For `CC(C)(C)NC/C(=C\c1ccccc1)C(=O)c1ccccc1`, the growth was -66.9% (active).

As for `COc1ccc(-c2ccc3cc(C(=O)Nc4ccc(O)c(C(=O)/C=C/c5cc(OC)c(OC)c(OC)c5)c4)ccc3c2)cc1`, the growth is 72.6%.

On to `CCCCN(CCCC)c1cc(C(=O)CCCCCN)c2ccccc2n1`, for which the growth was 98.3%.

For `COc1ccc(NC(=O)Cc2nc3nc4sc(C)c(C)c4c(=O)n3[nH]2)cc1`, the growth was 86.7%.

Consider `COc1cc(-c2nc(-c3nnc(-c4ccc(F)c(Cl)c4)o3)c3ccccn23)cc(OC)c1OC`, for which the growth was 39.7%.

In the case of `NC(=O)SCC(=O)Nc1ccc(S(N)(=O)=O)cc1`, the growth is 102%.

Take `Nc1nccc(Nc2ccccc2)n1`: the growth was 107%.

For `Oc1[nH]c2cc(Cl)ccc2c1/C=c1/ccc2c(c1)N=C(c1cc(F)cc(F)c1)N=2`, the growth was 15.5%.

Consider `c1ccc2c(c1)oc1c3cccnc3ccc21`, for which the growth was 96.7%.

Regarding `COc1ccc2c(c1)sc1nc(-c3ccccc3)c(-c3ccsc3)n12`, the growth is 9.67% (active).

Regarding `CSc1cc(SC)ncn1`, the growth is 104%.

`COc1ccc2c(c1)sc1nc(-c3ccccc3)c(-c3ccc(O)c(OC)c3)n12`: the growth was 55.5%.

For `CCCCCCCCCCCCCC[n+]1ccc(C(N)=O)cc1`, the growth was -82.8% (active).

`CN1c2ccccc2[C@]2(Cc3ccccc3)Cc3ccccc3N[C@H]12`: the growth is 108%.

Take `CCN(CC)CCSCCCNc1c2ccc(Cl)cc2nc2ccc(OC)cc12`: the growth is -99.1% (active).

With `CC(=O)c1cc(Br)ccc1O`, the growth is 104%.

Consider `COc1ccc(-c2nc3sccn3c2-c2nc3c([nH]2)C(=O)c2ccccc2C3=O)cc1`, for which the growth was 89%.
